Some test systems named below: T-47D breast; BT-549 breast; MDA-MB-435 melanoma; SW-620 colon; MCF7 breast; HCT-116 colon; HCC-2998 colon; KM12 colon.
Common to all, as to experiment: NCI-60 one-dose screen, 48 h (100 = growth as untreated, 0 = no growth, -100 = all killed)
Details in all cases: 10 µM unless noted

Each structure is given as a SMILES string. The panel holds about 83,000 compounds, 20% with a hit somewhere; the sample as a whole holds those more often.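 In brief: 96-well plates, 48 h treatment, single concentration, percent growth endpoint.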 Unmarked numbers belong to inactive results. Activity calls are given as the source filed them. Rule for the calls: active = growth percent below 10; inactive = the rest.

As for `CCN(CC)CCOc1ccc(/C(=C(\C)Cc2ccc(OC)cc2)c2ccc(O)cc2)cc1`, the growth in the assay on T-47D breast is 20.3%; in the assay with BT-549 breast, 56.7%; in the assay with MDA-MB-435 melanoma, -67.8% (active); in the assay on SW-620 colon, -25.2% (active); with MCF7 breast, -14.8% (active); in the assay with HCT-116 colon it was -34.8% (active). Besides, the figures for the growth in the assay with HCC-2998 colon and in the assay with KM12 colon were 0.439% (active) and 32.4%, respectively.

Turning to `Cc1cc(C)n(C(=O)CSc2nc3sc4c(c3c(=O)n2-c2ccccc2)CCCCC4)n1`, the growth in the assay with T-47D breast is 89.9%; in the assay on BT-549 breast it was 100%; in the assay with MDA-MB-435 melanoma it was 105%; in the assay with SW-620 colon, 102%; in the assay with MCF7 breast it was 95.1%; in the assay on HCT-116 colon it was 104%. Further, the growth in the assay on HCC-2998 colon was 109%; in the assay with KM12 colon, 105%.

For `CN(Cc1ccccc1)c1nc(Cl)c(C2CC(c3ccc(Cl)cc3)=NN2c2cc(Cl)cc(Cl)c2)s1` (configuration not stated), the growth with T-47D breast was 84.9%; in the assay on BT-549 breast, 101%; in the assay with MDA-MB-435 melanoma it was 103%; with SW-620 colon, 98.8%; in the assay on MCF7 breast, 79.8%; in the assay with HCT-116 colon, 88.6%. Further, the values for the growth with HCC-2998 colon and in the assay with KM12 colon were 90.9% and 103%, respectively.

On to `Cc1cc2nc(C(Cl)Cl)nc(-c3ccccc3)n2n1`, for which the growth in the assay on T-47D breast was 61.7%; with BT-549 breast it was 86.8%; in the assay on MDA-MB-435 melanoma it was 68.9%; in the assay on SW-620 colon, 29.6%; with MCF7 breast, 41.5%; in the assay with HCT-116 colon, 41.1%. Further, the growth in the assay with HCC-2998 colon is 28.5%; in the assay on KM12 colon it was 18.2%.

`COc1ccc(/C=C2/CCc3cc4ccc(OC)cc4[o+]c32)c(O)c1`: the growth in the assay with T-47D breast was 67.2%; in the assay on BT-549 breast, 96.2%; in the assay on MDA-MB-435 melanoma, 2.85% (active); in the assay with SW-620 colon it was 11.9%; with MCF7 breast, 48.1%; in the assay with HCT-116 colon it was -64.1% (active). Also, the growth was 64.3% in the assay on HCC-2998 colon and 45.4% in the assay on KM12 colon.

In the case of `Cc1nn(C)c2ncnc(Nc3ccccc3Br)c12`, the growth in the assay on T-47D breast is 94.8%; in the assay with BT-549 breast, 108%; in the assay with MDA-MB-435 melanoma, 106%; with SW-620 colon, 106%; in the assay with MCF7 breast, 95.6%; in the assay with HCT-116 colon, 110%. In addition, the growth in the assay with HCC-2998 colon and in the assay with KM12 colon was 108% throughout.

On to `CCOC(=O)C1=C(c2ccccc2)N=C2SC=C(c3cccc([N+](=O)[O-])c3)N2C1c1ccc(O)cc1` (configuration not stated), for which the growth in the assay with T-47D breast is 93.5%; with BT-549 breast, 95.1%; in the assay with MDA-MB-435 melanoma, 101%; in the assay on SW-620 colon, 97.6%; with MCF7 breast, 95.1%; in the assay with HCT-116 colon, 100%. Further, the growth in the assay with HCC-2998 colon is 101%; with KM12 colon, 99.7%.

Turning to `c1ccc2c(-c3cnn4cc(-c5ccc(N6CCNCC6)cc5)cnc34)ccnc2c1`, the growth in the assay on T-47D breast is -45.9% (active); in the assay with BT-549 breast, -80.9% (active); in the assay on MDA-MB-435 melanoma, -99.4% (active); in the assay with SW-620 colon, -52.3% (active); in the assay on MCF7 breast, -64.1% (active); in the assay with HCT-116 colon it was -98.4% (active). For the same compound, the growth is -63.8% (active) in the assay on HCC-2998 colon and -72.7% (active) with KM12 colon.

As to `CC(C)(C)c1ccc(C(=O)Nc2sc3c(c2C#N)CCC(=O)C3)cc1`, the growth with T-47D breast is -31.8% (active); in the assay with BT-549 breast it was -11.7% (active); in the assay with MDA-MB-435 melanoma it was 6.81% (active); in the assay with SW-620 colon, -51% (active); in the assay with MCF7 breast it was 8.36% (active); in the assay on HCT-116 colon, 2.24% (active). Besides, the growth with HCC-2998 colon was 48.1%; in the assay on KM12 colon it was 12%.

Regarding `CN1C(=O)N(C)C2C1NN=c1s/c(=C\c3ccccc3F)c(=O)n12` (configuration not stated), the growth in the assay on T-47D breast was 52.6%; in the assay on BT-549 breast it was 18.9%; with MDA-MB-435 melanoma, -40.2% (active); with SW-620 colon it was 18.8%; in the assay with MCF7 breast, 18.6%; in the assay on HCT-116 colon, 14%. The growth with HCC-2998 colon was 5.08% (active); with KM12 colon, 17.4%.

As for `O=c1ccc2c(ccc3ncccc32)o1`, the growth was 94.6% in the assay with T-47D breast; 116% in the assay on BT-549 breast; 116% in the assay with MDA-MB-435 melanoma; 115% in the assay on SW-620 colon; 95.7% with MCF7 breast; 113% with HCT-116 colon. In addition, the growth in the assay on HCC-2998 colon and in the assay with KM12 colon was 107% throughout.

For `COc1ccccc1NC(=O)n1c(=O)cc(C)c2ccc(O)cc21`, the growth in the assay with T-47D breast is 99.8%; with BT-549 breast, 107%; with MDA-MB-435 melanoma it was 105%; in the assay with SW-620 colon, 109%; in the assay on MCF7 breast, 101%; in the assay on HCT-116 colon it was 107%. Further, the growth was 95.9% with HCC-2998 colon and 101% in the assay with KM12 colon.

Regarding `C=C(c1ccc(C(=O)O)c(F)c1)c1cc2c(cc1C)C(C)(C)C=CC2(C)C`, the growth is 58.9% in the assay on T-47D breast; 87.4% in the assay with BT-549 breast; 95.3% in the assay on MDA-MB-435 melanoma; 110% with SW-620 colon; 52.5% with MCF7 breast; 85.4% with HCT-116 colon. For the same compound, the growth is 112% with HCC-2998 colon and 66.6% with KM12 colon.

For the compound `O=C(Nc1ccccc1)Nc1ccccc1CNc1nc(Nc2ccc(OCCN3CCCC3)cc2)ncc1Cl`, the growth in the assay on T-47D breast was 55.7%; in the assay with BT-549 breast, 74.8%; in the assay with MDA-MB-435 melanoma, 55.2%; in the assay with SW-620 colon, 73%; in the assay with MCF7 breast it was 48.9%; in the assay on HCT-116 colon it was 45.7%. Moreover, the figures for the growth in the assay on HCC-2998 colon and in the assay with KM12 colon were 58.3% and 43.7%, respectively.

These data come from PubChem BioAssay (NCI).
